Common to all, as to assay: NCI-60 one-dose screen, 48 h (100 = growth as untreated, 0 = no growth, -100 = all killed)
Holding throughout (conditions): 10 µM unless noted

Assay [1] deals with NCI/ADR-RES ovarian.
Assay [2] concerns BT-549 breast.
In assay [3] the test system is MDA-MB-435 melanoma.
For assay [4], the system named is SW-620 colon.
In assay [5] the test system is MCF7 breast.
In assay [6] the test system is HCT-116 colon.
The test system of assay [7] is HCC-2998 colon.
The test system of assay [8] is KM12 colon.
Assay [9] deals with T-47D breast.

This is part of a sample that, as a whole, favours compounds with a hit. Of some 83,000 tested, about 20% had one in any assay.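 Cell lines were cultured in 96-well plates, exposed to a single compound concentration, and assessed for percent growth 48 hours later.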 Values without a mark were called inactive. Activity calls are given as the source filed them. How the source made its calls: active means growth percent below 10; inactive means the rest.

With `CCn1c2ccccc2c2cc(C(=O)c3cccc4c3CCCN4)ccc21`, the growth in assay [1] was 92.7%; in [2], 98.1%; in [3], 97.6%; in [4], 96.1%; in [5], 96.5%; in assay [6] it was 105%. Further, the figures for the growth in assay [7] and in assay [8] were 104% and 94.9%, respectively.
Consider `Nc1ccc2c(c1)Cc1cc(Br)ccc1-2`, for which the growth in [1] was 101%; in [9] it was 102%; in [3], 111%; in assay [4], 108%; in assay [5], 64.7%; in assay [6], 98.2%. Further, the growth in assay [7] was 99.7%; in assay [8], 105%.
Take `COc1ccc(-n2c(C)nc3cc(OC)c(OC)cc3c2=O)cc1OC`: the growth in assay [1] is 102%; in [2], 102%; in [3], 104%; in [4] it was 105%; in [5] it was 91.8%; in assay [6], 98.7%. Besides, the growth is 109% in assay [7] and 104% in assay [8].
For the compound `CCC1(C(C)C)C(=O)NC(=S)NC1=O`, the growth is 115% in [1]; 113% in [2]; 101% in assay [3]; 97% in [4]; 105% in [5]; 106% in assay [6]. The growth in assay [7] was 117%; in [8], 100%.
As for `COc1ccc(C(=O)c2sc3nc4c(cc3c2N)N2CCC4CC2)cc1OC`, the growth in assay [1] was 79.4%; in assay [2], 81.5%; in [3], 99.9%; in assay [4], 126%; in assay [5] it was 84.5%; in assay [6], 86.2%. The figures for the growth in assay [7] and in assay [8] were 109% and 97.7%, respectively.
Regarding `C/C1=C/C(=O)O[C@@H]2C[C@@H](CC[C@H](C)/C=C\C=C\CC1)O[C@@](O)([C@@H]1CSC(=O)N1CO)C2`, the growth in assay [1] was 47.6%; in [2], -13.3% (active); in assay [3], 32%; in assay [4], 53.2%; in [5], 56.8%; in assay [6], 27.2%. In addition, the values for the growth in [7] and in assay [8] were 34.7% and 62%, respectively.
For the compound `O=C1C(N2CC2)=C(N2CC2)C(=O)C(N2CC2)=C1N1CC1`, the growth is -27.7% (active) in [1]; -34.2% (active) in assay [2]; -74.7% (active) in assay [3]; 0.521% (active) in assay [4]; -46.1% (active) in assay [5]; -79.2% (active) in assay [6]. In addition, the growth is -94.9% (active) in assay [7] and -58.6% (active) in assay [8].
Consider `CCCCCCC(=O)NC1=C(N2CC2)C(=O)C(NC(=O)CCCCCC)=C(N2CC2)C1=O`, for which the growth in assay [1] was 60.1%; in assay [2], 28%; in [3] it was 13.4%; in assay [4], 56.9%; in assay [5], 19.1%; in assay [6], -14.1% (active). The values for the growth in assay [7] and in [8] were 53.9% and 48.8%, respectively.
`COC(=O)[C@@H](NC(=O)c1cn(CCC2CCCCC2)c2ccccc12)C(C)(C)C`: the growth in [1] was 73.6%; in assay [2] it was 84.1%; in assay [3], 83.3%; in assay [4], 86.3%; in assay [5], 75%; in assay [6] it was 64.2%. For the same compound, the growth in assay [7] was 86.3%; in [8], 69.8%.
`COc1ccc2c(c1)c(-c1nc(-c3c[nH]c4ncccc34)cs1)cn2CCN1CCOCC1`: the growth in assay [1] was 38.7%; in assay [2] it was 50.6%; in [3] it was 73%; in assay [4], 75.5%; in assay [5], 5.06% (active); in assay [6], 52.5%. Moreover, the values for the growth in assay [7] and in [8] were 74.1% and 20.2%, respectively.
With `ClCCN(CCCl)c1ccc(/C=N/Nc2ncnc3nc[nH]c23)cc1`, the growth in [1] is 98.4%; in assay [2], 95%; in assay [3] it was 79.9%; in [4] it was 77.6%; in [5], 42.5%; in [6] it was 78.4%. Further, the growth was 94.6% in assay [7] and 96.6% in assay [8].
In the case of `C/C(=C\c1cc(C(F)(F)F)nn1CCNC(=O)OC(C)(C)C)[C@@H]1C[C@@H]2O[C@]2(C)CCC[C@H](C)[C@H](O)[C@@H](C)C(=O)C(C)(C)[C@@H](O)CC(=O)O1`, the growth was 28% in [1]; 73.2% in [2]; -27.6% (active) in [3]; 34.7% in assay [4]; 31.2% in [5]; 23.3% in assay [6]. In addition, the growth in [7] was 57.3%; in assay [8], 20.3%.
With `CCCCCCCC[N+](C)(CCCCCCCC)CCCCCCCC`, the growth is -100% (active) in [1]; -73.4% (active) in assay [9]; -90.8% (active) in assay [3]; -100% (active) in assay [4]; -100% (active) in assay [5]; -100% (active) in assay [6]. Also, the growth is -98% (active) in assay [7] and -100% (active) in [8].
Take `COC(=O)[C@@H](C)C[C@H](Cc1ccc(F)cc1)NC(=O)c1csc([C@@H](C[C@H](C(C)C)N(C)C(=O)[C@@H](NC(=O)[C@H]2CCCCN2C)C(C)C)OC(C)=O)n1`: the growth in assay [1] is 25.2%; in [2], -18.6% (active); in [3], -28.8% (active); in [4], 26.9%; in [5] it was 22.2%; in assay [6] it was 4.23% (active). Moreover, the growth in [7] was 21.8%; in assay [8] it was 12.4%.

(Values after PubChem BioAssay (NCI).)
